Measured values taken from PMC5540273 (PLoS ONE, 2017).

tested on: RIPK2; conditions: concentration: 1 μM, replicates: in singlicate; n = 1
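Note: KINOMEscan kinase panel screen.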

SMILES	%Inh [%]
COCCOCCOc1cc2ncc3c4ccc(C#N)cc4[nH]c3c2cc1OC	0
CCn1c(-c2nonc2N)nc2c(C#CC(C)(C)O)ncc(OCCCCN)c21.O=C(O)C(F)(F)F.O=C(O)C(F)(F)F [GSK507274]	18
Cn1cc(-c2[nH]c3cc(NC(=O)[C@H](N)C4CCCCC4)cc4c3c2C=NNC4=O)cn1	2
COc1cc(Nc2ncc3c(C)nc(-c4cc5ccccc5[nH]4)n3n2)cc(OC)c1OC [GW869516]	6
COc1ccc(Nc2nccc(NCCNC(=O)c3cc4ccccc4s3)n2)cc1 [GSK1379896]	12
Cl.Cl.NCC(C(=O)Nc1cc(Br)c(-c2ccnc3[nH]ccc23)s1)c1ccccc1 (centres unmarked) [GSK1269851]	0
Cc1ccc(C)c(NC(=O)NC2CCN(c3ccnc(Nc4ccc(F)cc4)n3)C2)c1 (centres unmarked) [GSK1379720]	0
CN1CCN(CCCNc2nccc(-c3c(-c4ccc(F)cc4)nn4cc(C(F)(F)F)ccc34)n2)CC1 [GW621581]	52
O=C(Nc1cccc(-c2nn3ccccc3c2-c2ccnc(Nc3cccc(F)c3)n2)c1)c1c(F)ccc(F)c1Cl [GSK357952]	35
Nc1ncc(-c2cccnc2)c2scc(-c3ccc4c(c3)CCN4C(=O)Cc3ccccc3)c12 [GSK683281]	82
Cc1cccc(Nc2nc(N[C@H]3CCNC3)ncc2C(N)=O)c1.Cl [GSK2197149]	0
Cc1ccc(C(=O)N2CC[C@@H](O)C2)cc1-n1c(C)cc(OCc2ccc(F)cc2F)c(Br)c1=O	46
Cl.c1ccc(-c2ccc3c(Nc4ccc5[nH]ccc5c4)ccnc3c2)nc1 [GW440138]	78
Cl.NC(=O)c1cccc(Nc2nccc(Nc3ccc(Oc4c(Cl)cccc4Cl)c(Cl)c3)n2)c1 [GW659009]	84
CSc1cccc2c(-c3ccncn3)c(-c3ccc(F)cc3)nn12 [GW514786]	43
Cl.Cl.NCC(NCc1ccc(-c2ccnc3[nH]ccc23)s1)c1ccccc1 (centres unmarked) [GSK1321565]	0

SMILES	%Inh [%]
COC(=O)Nc1nc2ccc(Oc3ccc(NC(=O)Nc4cc(C(F)(F)F)ccc4F)cc3)cc2n1C.Cl [GW692089]	29
O=C(Nc1n[nH]c2cc(-c3ccoc3)ccc12)C1CC1 [SB-738481]	0
Fc1ccc(-c2ncn(C3CCNCC3)c2-c2ccnc(Oc3ccc(-c4ccccc4)cc3)n2)cc1 [SB-245391]	70
Cn1cc(-c2ccc3c(c2)CCN3C(=O)Cc2cccc(Cl)c2)c2c(N)ncnc21 [GSK2606590]	15
Cc1ccc(S(=O)(=O)Nc2ccc(Nc3nccc(Nc4cccc5[nH]ncc45)n3)cc2)cc1 [GSK581271]	69
O=C(O)C(F)(F)F.O=C(O)C(F)(F)F.O=c1[nH]ccc2nc(N[C@@H]3CCCNC3)nc(Nc3ccc(S(=O)(=O)N4CCOCC4)cc3)c12 [GSK2177277]	0
C[C@@H](Oc1cc(-n2cnc3cc(-c4ccnc(NCCS(C)(=O)=O)c4)ccc32)sc1C(N)=O)c1ccccc1Cl [GSK907232]	14
c1ccc(-c2cnc3nccnn23)cc1 [AH20685]	0
CCCCc1nn2ncccc2c1-c1ccnc(Nc2ccc(N3CCN(C)CC3)cc2)n1 [GW684941]	74
Cc1occc1-c1ncc(OC[C@@H](N)Cc2c[nH]c3ccccc23)cc1-c1ccc2[nH]nc(C)c2c1.O=C(O)C(F)(F)F [GSK682037]	12
Oc1cc(Nc2ccnc3cc(I)ccc23)ccc1F [GW552771]	50
Cc1ccc(C(=O)Nc2ccc(Nc3ccnc4cc(-c5nccs5)ccc34)cc2O)cc1.Cl [GW494702]	49
c1ccc(-c2n[nH]cc2Nc2ccnc3ccccc23)nc1 [GW694077]	11
C[C@@H]1CC[C@@H](C(=O)Nc2ccccc2)CN1c1cc(-c2ccc3c(N)n[nH]c3c2)nc(N)n1 [GSK2286062]	0
CN(C)S(=O)(=O)c1cc(-c2ccc3nccc(-c4cccc(S(N)(=O)=O)c4)c3c2)cnc1N [GSK1669921]	8
CCS(=O)(=O)c1ccc(OC)c(Nc2nccc(-c3c(-c4cccc(NC(=O)c5c(F)cccc5F)c4)nn4ncccc34)n2)c1 [GSK326180]	83
